Laboratory results taken from PubChem BioAssay (EPA / NIEHS).
“And” between values parts separate entries of the source, which are not always exact repeats. Equal values may be shown once. Where a structure was tested more than once in an assay, its records may differ in their call. The source made the active and inactive calls. The calls were made as follows: active = hit-call score of the fitted dose curve at least 0.9, where 1 is the maximum; inactive = score below 0.9.

test: ATG_CRE_CIS: Attagene CIS-FACTORIAL HepG2 Assay for human cAMP Responsive Element (CRE) binding protein 3 (AID 2282926); details: HepG2 CRE cis-reporter, Attagene multiplexed mRNA; actives raise or lower the signal
Procedure: ATG_CIS is a cell-based, multiplexed-readout assay that uses HepG2, a human liver cell line, with measurements taken at 24 hours after chemical dosing in a 24-well plate.ATG_CRE_CIS is one of 52 assay component(s) measured or calculated from the ATG_CIS assay. It is designed to make measurements of mRNA induction, a form of inducible reporter, as detected with fluorescence intensity signals by Reverse transcription polymerase chain reaction (RT-PCR) and Capillary electrophoresis technology.Data from the assay component ATG_CRE_CIS was analyzed into 1 assay endpoint. This assay endpoint, ATG_CRE_CIS, was analyzed with bidirectional fitting relative to DMSO as the negative control and baseline of activity. Using a type of inducible reporter, measures of mRNA for gain or loss-of-signal activity can be used to understand the reporter gene at the transcription factor-level as they relate to the gene CREB3. Furthermore, this assay endpoint can be referred to as a primary readout, because this assay has produced multiple assay endpoints where this one serves a reporter gene function. To generalize the intended target to other relatable targets, this assay endpoint is annotated to the dna binding intended target family, where the subfamily is basic leucine zipper.
Human liver HepG2 cells are transiently transfected with multiple reporter transcription units (MRTUs) in 6-well plates using FuGene 6 reagent (Roche; 3 ml FuGene/1 mg DNA). The MRTU constructs are regulated by a cis-regulating element (promoter). […] A major difference between the CIS and TRANS system is that in CIS activities of endogenous TFs are measured, whereas the TRANS assay evaluates changes in activities of exogenous, chimeric NR-Gal4 proteins. […] At the end of 24 hour incubation, total RNA was isolated using TriZol reagent (Invitrogen). The isolated RNA is then reverse-transcribed using oligo(dT) primer and Mo-MLV reverse transcriptase (Invitrogen) with DNAse I (Ambion) treatment for 30 min. The one-tenth of the produced cDNA was amplified by PCR using Taq DNA polymerase (Invitrogen) and two reporter sequence-specific primers. The PCR products were fluorescently labeled by primer extension with 6-arboxyfluorescein (6-FAM) 5'-labeled reporter sequence-specific primer (2 min at 95 C, 20 s at 68 C and 10 min at 72 C) and these products were digested with 5U of HpaI (New England Biolabs) for 2h at 37 C. The fragments were purified using Qiaquick PCR columns (Qiagen), analyzed on an ABI 3130xL genetic analyzer (Applied Biosystems) with peak positions identified by using a set of X-rhodamine (ROX)-labeled MapMarker1000 molecular weight standards (BioVentures). The raw capillary electrophoresis data was processed using Attagraph software (Attagene).

SMILES | outcome | AC50
C#C[C@]1(O)CC[C@H]2[C@@H]3CCC4=CC(=O)CC[C@@H]4[C@H]3CC[C@@]21CC | inactive | –
O=C(O)C1(C(=O)Nc2ccc(Cl)cc2Cl)CC1 | inactive | –
CCOC(=O)C(C)Oc1ccc(Oc2cnc3cc(Cl)ccc3n2)cc1 (stereo not given) | inactive | –
COC(=O)c1ccccc1C(=O)O | inactive | –
CC(C)(C)[C@@H](O)[C@@H](Cc1ccc(Cl)cc1)n1cncn1 | – | 13.5 µM (active)
CC(C)CCCCCCc1ccc(O)cc1 | inactive | 17.3 µM (active) and 16.4 µM (active)
CCCCOC(=O)C(C)Oc1ccc(Oc2ccc(C(F)(F)F)cn2)cc1 (stereo not given) | inactive | –
CCCCCOC(=O)COc1cc(N2C(=O)C3=C(CCCC3)C2=O)c(F)cc1Cl | inactive | –
O=C(O)c1ccccc1 | inactive | –
COc1nc(C)nc(NC(=O)NS(=O)(=O)c2ccccc2OCCCl)n1 | inactive | –
COC(=O)c1ccccc1S(=O)(=O)NC(=O)Nc1nc(OC(F)F)cc(OC(F)F)n1 | inactive | –
CCC(O)=C1C(=O)CC(C(=O)O)CC1=O (stereo not given) | inactive | –
CCCN(CCC)c1c([N+](=O)[O-])cc(C(F)(F)F)c(N)c1[N+](=O)[O-] | inactive | –
CCSC(=O)N(CC(C)C)CC(C)C | inactive | –
CCN(CC)C(=O)c1cccc(C)c1 | inactive | –
OB(O)O | inactive | –
CN(C)C(=O)Nc1ccc(Cl)c(Cl)c1 | inactive | –
COC(=O)c1c(Cl)nn(C)c1S(=O)(=O)NC(=O)Nc1nc(OC)cc(OC)n1 | inactive | –

SMILES | outcome | AC50
S=C(S)NCCNC(=S)S.[Mn+2].[S-]C([S-])=NCCN=C([S-])[S-].[Zn+2] | inactive | 10.1 µM (active) and 9.92 µM (active)
CC(C)(c1ccc(O)cc1)c1ccc(O)cc1 | inactive | 64.3 µM (active) and 25.5 µM (active) and 22.7 µM (active)
Oc1ccc(C(c2ccc(O)cc2)C(Cl)(Cl)Cl)cc1 | inactive | –
CCCCC(CC)COC(=O)c1ccccc1C(=O)O (stereo not given) | inactive | –
CC(=O)S[C@@H]1CC2=CC(=O)CC[C@]2(C)[C@H]2CC[C@@]3(C)[C@@H](CC[C@@]34CCC(=O)O4)[C@H]12 | inactive | 25.5 µM (active) and 17.9 µM (active) and 3.75 µM (active)
O=C(Nc1ccc([N+](=O)[O-])cc1Cl)c1cc(Cl)ccc1O | – | 0.506 µM (active)
CCCCCCC(C)OC(=O)COc1nc(F)c(Cl)c(N)c1Cl (stereo not given) | inactive | –
N#CSCSc1nc2ccccc2s1 | inactive | 18.2 µM (active)
CCNc1nc(N)nc(Cl)n1 | inactive | –
CCN(Cc1c(F)cccc1Cl)c1c([N+](=O)[O-])cc(C(F)(F)F)cc1[N+](=O)[O-] | inactive | –
N[C@@H](Cc1cc(I)c(Oc2ccc(O)c(I)c2)c(I)c1)C(=O)O | inactive | –
Cc1nn(C)c(Oc2ccccc2)c1C=NOCc1ccc(C(=O)OC(C)(C)C)cc1 | – | 0.0405 µM (active)
CCCOC(=O)c1ccc(C(=O)OCCC)nc1 | inactive | –
O=C(c1ccccc1)C1CCCCC1 | inactive | –
C[C@]12CC[C@@H]3c4ccc(O)cc4C[C@@H](CCCCCCCCCS(=O)CCCC(F)(F)C(F)(F)F)[C@H]3[C@@H]1CC[C@@H]2O (stereo not given in full) | inactive | –
CCCN(CCC)C(=O)SCC | inactive | –
CCOC(=O)COc1cc(-n2ncc(C(F)(F)F)c(C)c2=O)c(F)cc1Cl | inactive | –
